# Laboratory results from PubChem BioAssay AID588519 (ICCB-Longwood Screening Facility, Harvard Medical School, 2011).
# Screen size: about 150,000 compounds; about 1,000 (0.67%) were called active. Cut-off read from the data, not from the text of the source: active = % elongation below about 90%; inactive = the rest, inconclusive results apart. Many of the other results were omitted from the sample, so actives are more common in it than they were.
# Target: Genome polyprotein (Poliovirus type 1 (strain Mahoney)) (UniProt P03300)
# Sequence (P03300 1749-2209 limits assumed): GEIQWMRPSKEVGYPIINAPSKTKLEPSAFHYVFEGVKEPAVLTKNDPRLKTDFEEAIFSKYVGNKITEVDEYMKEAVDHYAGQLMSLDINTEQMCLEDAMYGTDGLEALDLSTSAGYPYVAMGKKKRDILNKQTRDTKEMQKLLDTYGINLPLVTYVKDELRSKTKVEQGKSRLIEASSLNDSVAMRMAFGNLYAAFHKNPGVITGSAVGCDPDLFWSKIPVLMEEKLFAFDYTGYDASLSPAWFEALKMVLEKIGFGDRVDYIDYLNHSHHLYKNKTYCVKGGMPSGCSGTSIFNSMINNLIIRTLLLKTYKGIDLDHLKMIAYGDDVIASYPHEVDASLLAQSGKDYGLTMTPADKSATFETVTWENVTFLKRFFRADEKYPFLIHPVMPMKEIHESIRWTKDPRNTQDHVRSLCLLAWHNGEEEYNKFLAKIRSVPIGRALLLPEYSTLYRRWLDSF
# Test: inhibitors of poliovirus polymerase RNA elongation – biochemical, fluorescence polarization, total intensity, primary screen (AID 588519); for z-score: compound at 16.7 µg/mL
# Conditions: stronger effect = lower value; for % elongation: compound at 16.7 µg/mL; for z-score: measured here: FP z-score
# [1] = measured here: total intensity read-out
Structure (SMILES),% elongation,z-score,% elongation [1]
CCOc1ccc(NC(=O)c2c(NC(=O)Cc3ccccc3)sc3c2CCCCC3)cc1,75% (active),-5,78%
CCN(CC)CCN1COc2c(cc(Cl)c3cccnc23)C1,84% (active),-5.8,80%
CCCCN(C)C(=O)C1CCCN(c2nnc(C)c3c(C)n(-c4ccccc4)nc23)C1 (stereo unspecified),101% (inactive),-0.1,103%
Cc1ccc2nc(-c3ccccn3)cc(C(=O)O)c2c1,103% (inactive),0.8,100%
C=CCn1ccc2c(OCC(=O)c3ccccc3)cccc2c1=O,104% (inactive),0.6,101%
COC(=O)c1c(NC(=O)C(C)Oc2ccc(Cl)c(C)c2)sc(C)c1C (stereo unspecified),109% (inactive),0.5,106%
Sc1ccc2ccccc2c1,90% (active),-1.5,91%
N#CSc1ccc(N2CCCCC2)cc1,99% (inactive),-0.2,100%
O=C(ON1C(=O)CCC1=O)c1ccccc1,80% (active),-2.1,89%
CCOc1ccc(-c2ccc(NS(=O)(=O)c3ccccc3)cc2)nn1,102% (inactive),0.9,104%
N#CSc1ccc(N)c(Br)c1,75% (active),-3.8,83%
O=C1CCC(=O)N1OCC1CCCN2CCCCC12 (stereo unspecified),104% (inactive),0.1,108%
NC[C@@H]1O[C@H](O[C@@H]2[C@@H](CO)OC(O[C@@H]3[C@@H](O)[C@H](N)C[C@H](N)[C@H]3OC3O[C@H](CN)[C@@H](O)[C@H](O)[C@H]3N)[C@@H]2O)[C@H](N)[C@@H](O)[C@@H]1O (stereo partly specified),87% (active),-1.4,78%
CC(C)c1ccc(NC(=O)Cn2c3ncccc3c(=O)n2-c2ccccc2)cc1,33% (active),-5.2,49%
Cc1ccc2nc(Nc3ccccc3)cc(C)c2c1,110% (inactive),0.8,111%
Cc1cc(/C=C/C(=O)N2CCCC2c2cccs2)c(C)n1Cc1ccco1 (stereo unspecified),104% (inactive),0.6,98%
C=C(C)CNC(=S)N1CCNCC1,99% (inactive),0.1,105%
CC(C)OC(=O)C(C)n1cnc2sc(-c3ccccc3)cc2c1=O (stereo unspecified),104% (inactive),0,105%
O=C(Sc1ccc(Oc2ccc(SC(=O)c3ccco3)cc2)cc1)c1ccco1,44% (active),-11.5,51%
CCOc1ccc(NC(=O)c2c(NC(=O)Cc3ccccc3)sc3c2CCC(C)C3)cc1 (stereo unspecified),83% (active),-3.6,84%
CC(C)CCSc1nc2ncn(C)c2c(=O)[nH]1,104% (inactive),0.4,108%
COc1ccccc1NC(=O)Nc1cc(C(C)(C)C)nn1-c1ccccc1,105% (inactive),0.5,102%
O=C(O)CCCN1C(=O)/C(=C2\SC(=S)N(CCCC(=O)O)C2=O)SC1=S,88% (active),-4.7,86%
CCN(C(=O)CSc1nnc2scc(-c3cccc(OC)c3)n12)c1ccccc1,103% (inactive),0.2,100%

Structure (SMILES),% elongation,z-score,% elongation [1]
O=C1S/C(=C/c2cc3c(cc2Cl)OCO3)C(=O)N1c1ccccc1,100% (inactive),-0.4,103%
CCn1c(=O)c(=O)n(CC)c2cc(N3CCCCC3)c(NC(=O)c3cccc(F)c3)cc21,104% (inactive),-0.3,107%
CCc1cc(=O)oc2c(C)c3c(cc12)CN(Cc1ccccc1)CO3,100% (inactive),-0.7,104%
O=C(CSc1nc2c(c(=O)[nH]1)CN(Cc1ccc3c(c1)OCO3)CC2)Nc1cc(F)ccc1F,108% (inactive),0,107%
NCC1OC(OC2C(N)CC(N)C(O)C2O[C@@H]2O[C@H](CO)[C@H](O)C2O)C(N)C(O)C1O (stereo partly specified),99% (inactive),-0.1,103%
Cc1cccc(-n2c(Cn3ccc(C)n3)n[nH]c2=S)c1,104% (inactive),0.5,105%
Cc1ccc(C)c(NC(=O)C(c2ccccc2)N2CCCCC2C(N)=O)c1 (stereo unspecified),97% (inactive),-0.5,103%
O=C(NCc1ccncc1)C1CCN(C(=O)c2cccc(Cl)c2)CC1,99% (inactive),-0.2,102%
CC(C)(C)C1C/C(=C/c2ccco2)C(=O)/C(=C/c2ccco2)C1 (stereo unspecified),76% (inactive),-3.3,189%
S=C(c1ccc(-c2ccccc2)o1)N1CCCCC1,99% (inactive),-0.3,101%
CCOC(=O)c1c(N)sc2c1CCCS2,64% (active),-3.9,74%
CS(=O)(=O)Nc1ccc2c(c1)COC2=O,102% (inactive),0,102%
CCN1CCN(C(=O)C2CCCCC2C(=O)O)CC1 (stereo unspecified),102% (inactive),0,103%
CC(=O)OC[C@H]1O[C@@H](NC(=S)NN)[C@H](OC(C)=O)[C@@H](OC(C)=O)[C@@H]1OC(C)=O,103% (inactive),0.3,96%
COc1ccc(-c2cc(C(=O)Nc3sc4c(c3C(N)=O)CCCC4)no2)cc1,100% (inactive),-0.5,102%
Nc1ccc(N=C2C(=O)Nc3ccccc32)cc1,99% (inactive),-0.4,100%
C=C(C)CNC(=S)NN,83% (active),-1.3,86%
N#Cc1cnn(-c2nc3ccccc3[nH]2)c1N,105% (inactive),0.3,104%
CC1CC(C)CN(C(=O)C(C)Sc2nnnn2-c2ccc(Cl)cc2)C1 (stereo unspecified),98% (inactive),-0.5,99%
CCOc1ccc(N2CC(c3nc4ccccc4n3CCOc3ccc(OC)cc3)CC2=O)cc1 (stereo unspecified),111% (inactive),0.9,107%
O=C(NCc1ccco1)c1cc(Cl)cc(Cl)c1,99% (inactive),-0.7,104%
COc1ccc(-c2csc(=Nc3ccccc3)n2C)cc1,105% (inactive),0.5,102%
CCn1c(=O)c(=O)n(CC)c2cc(N3CCCCC3)c(NC(=O)c3ccccc3)cc21,101% (inactive),0.2,102%
